Inconclusive results are not listed. Entries that show only a call come without a potency. Active and inactive are the calls of the source. Calls follow the shape of the dose curve; as a rule, active = well fitted curve in the direction sought with a large enough effect in the repeat runs; inconclusive = weak or mixed curves; inactive = no such curve, though single readings can be large; an effect the other way counts as inactive or inconclusive.
Legend:
[1] = target: Cytochrome P450 2C19 (Homo sapiens) (UniProt P33261); assay: Cytochrome P450 Family 2 Subfamily C Member 19 (CYP2C19) small molecule antagonists: luciferase reporter qHTS assay (AID 1671197); also: nearly all actives have a fitted effect of over 65% in size; also: potency is read from the fitted curve at half-maximal effect
Sequence of Cytochrome P450 2C19 (Homo sapiens) (P33261 whole entry, looked up): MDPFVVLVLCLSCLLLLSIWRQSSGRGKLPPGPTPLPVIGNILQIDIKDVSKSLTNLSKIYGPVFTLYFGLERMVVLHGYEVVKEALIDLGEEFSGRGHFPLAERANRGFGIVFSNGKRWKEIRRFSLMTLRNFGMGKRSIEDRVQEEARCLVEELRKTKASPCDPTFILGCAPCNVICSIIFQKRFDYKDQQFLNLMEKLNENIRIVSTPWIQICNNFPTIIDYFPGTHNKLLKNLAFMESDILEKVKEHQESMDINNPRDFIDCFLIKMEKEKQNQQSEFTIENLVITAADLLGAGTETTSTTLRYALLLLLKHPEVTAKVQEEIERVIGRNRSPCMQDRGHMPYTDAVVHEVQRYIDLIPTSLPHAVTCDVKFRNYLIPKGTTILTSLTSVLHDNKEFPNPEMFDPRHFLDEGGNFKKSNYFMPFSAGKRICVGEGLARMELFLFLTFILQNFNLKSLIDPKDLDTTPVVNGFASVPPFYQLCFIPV
How it was run: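 Quantitative high-throughput screen of the Tox21 library using CYP2C19 with proluciferin substrate. Reaction: NADPH regeneration, 37C, 1 h, after 10 min compound preincubation at room temperature. Readout: luminescence.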

[2] = target: Cytochrome P450 1A2 (Homo sapiens) (UniProt P05177); assay: Cytochrome P450 Family 1 Subfamily A Member 2 (CYP1A2) small molecule antagonists: luciferase reporter qHTS assay (AID 1671199); also: nearly all actives have a fitted effect of over 50% in size; also: potency is read from the fitted curve at half-maximal effect
Sequence of Cytochrome P450 1A2 (Homo sapiens) (P05177 whole entry, looked up): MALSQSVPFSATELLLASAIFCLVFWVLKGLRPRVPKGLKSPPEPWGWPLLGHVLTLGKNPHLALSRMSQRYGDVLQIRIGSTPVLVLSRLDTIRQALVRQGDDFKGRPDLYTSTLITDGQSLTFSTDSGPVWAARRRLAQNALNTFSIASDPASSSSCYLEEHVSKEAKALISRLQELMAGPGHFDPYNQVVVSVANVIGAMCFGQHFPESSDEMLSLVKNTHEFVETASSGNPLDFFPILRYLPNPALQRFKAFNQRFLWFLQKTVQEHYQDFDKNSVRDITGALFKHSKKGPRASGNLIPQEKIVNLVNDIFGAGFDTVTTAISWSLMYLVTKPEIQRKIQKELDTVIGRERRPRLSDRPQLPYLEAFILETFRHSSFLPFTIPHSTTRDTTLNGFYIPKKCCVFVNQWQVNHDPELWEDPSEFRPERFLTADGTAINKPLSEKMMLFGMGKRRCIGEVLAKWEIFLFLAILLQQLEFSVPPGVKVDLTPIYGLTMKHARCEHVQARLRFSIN
How it was run: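 P450-Glo CYP1A2 enzyme–proluciferin substrate mix with compound 10 min at room temperature, then NADPH regeneration 1 h at room temperature. Luciferin detection reagent added, luminescence read after 20 min; furafylline positive control.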

[3] = target: Voltage-gated inwardly rectifying potassium channel KCNH2 (Homo sapiens) (UniProt Q12809); assay: Human Ether-a-go-go-Related Gene (hERG) channel small molecule antagonists: fluorescence cell-based qHTS assay (AID 1671200); also: nearly all actives have a fitted effect of over 50% in size; also: potency is read from the fitted curve at half-maximal effect
Sequence of Voltage-gated inwardly rectifying potassium channel KCNH2 (Homo sapiens) (Q12809 whole entry, looked up): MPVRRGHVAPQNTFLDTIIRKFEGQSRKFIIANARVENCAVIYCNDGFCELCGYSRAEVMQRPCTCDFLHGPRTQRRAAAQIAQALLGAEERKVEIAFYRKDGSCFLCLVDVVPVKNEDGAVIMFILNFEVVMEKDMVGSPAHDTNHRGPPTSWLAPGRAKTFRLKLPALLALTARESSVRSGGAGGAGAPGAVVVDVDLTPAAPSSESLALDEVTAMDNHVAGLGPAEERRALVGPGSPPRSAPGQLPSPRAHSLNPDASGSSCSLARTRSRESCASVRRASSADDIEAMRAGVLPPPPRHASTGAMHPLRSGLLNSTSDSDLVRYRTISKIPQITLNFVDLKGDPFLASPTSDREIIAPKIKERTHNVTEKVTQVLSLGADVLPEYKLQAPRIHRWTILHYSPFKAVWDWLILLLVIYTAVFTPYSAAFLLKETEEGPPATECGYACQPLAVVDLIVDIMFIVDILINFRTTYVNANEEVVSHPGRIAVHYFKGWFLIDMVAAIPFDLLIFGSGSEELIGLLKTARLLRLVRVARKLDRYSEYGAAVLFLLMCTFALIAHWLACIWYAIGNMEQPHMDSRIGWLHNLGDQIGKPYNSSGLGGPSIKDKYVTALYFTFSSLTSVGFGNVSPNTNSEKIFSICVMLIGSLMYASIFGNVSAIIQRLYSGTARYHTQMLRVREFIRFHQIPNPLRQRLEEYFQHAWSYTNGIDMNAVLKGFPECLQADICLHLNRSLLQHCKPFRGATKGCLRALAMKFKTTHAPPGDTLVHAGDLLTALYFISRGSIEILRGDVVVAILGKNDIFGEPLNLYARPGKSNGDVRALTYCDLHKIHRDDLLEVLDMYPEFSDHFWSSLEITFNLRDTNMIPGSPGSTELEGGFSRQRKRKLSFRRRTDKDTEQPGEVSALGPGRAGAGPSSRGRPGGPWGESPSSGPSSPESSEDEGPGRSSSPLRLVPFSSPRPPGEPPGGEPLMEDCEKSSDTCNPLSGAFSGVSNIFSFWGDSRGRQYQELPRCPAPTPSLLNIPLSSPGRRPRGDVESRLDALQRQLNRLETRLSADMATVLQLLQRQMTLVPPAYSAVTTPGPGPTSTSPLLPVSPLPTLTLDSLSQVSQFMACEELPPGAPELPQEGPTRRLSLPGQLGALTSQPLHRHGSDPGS
How it was run: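 Read-out: thallium influx as a surrogate for potassium, tracked as fluorescence (480 nm ex/540 nm em) every second for 2 min after Stimulus Buffer addition in dye-loaded hERG-U2OS cells.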

[4] = target: Cytochrome P450 3A4 (Homo sapiens) (UniProt P08684); assay: Cytochrome P450 Family 3 Subfamily A Member 4 (CYP3A4) small molecule antagonists: luciferase reporter qHTS assay (AID 1671201); also: series mostly up to about 120 µM; nearly all actives have a fitted effect of over 50% in size
Sequence of Cytochrome P450 3A4 (Homo sapiens) (P08684 whole entry, looked up): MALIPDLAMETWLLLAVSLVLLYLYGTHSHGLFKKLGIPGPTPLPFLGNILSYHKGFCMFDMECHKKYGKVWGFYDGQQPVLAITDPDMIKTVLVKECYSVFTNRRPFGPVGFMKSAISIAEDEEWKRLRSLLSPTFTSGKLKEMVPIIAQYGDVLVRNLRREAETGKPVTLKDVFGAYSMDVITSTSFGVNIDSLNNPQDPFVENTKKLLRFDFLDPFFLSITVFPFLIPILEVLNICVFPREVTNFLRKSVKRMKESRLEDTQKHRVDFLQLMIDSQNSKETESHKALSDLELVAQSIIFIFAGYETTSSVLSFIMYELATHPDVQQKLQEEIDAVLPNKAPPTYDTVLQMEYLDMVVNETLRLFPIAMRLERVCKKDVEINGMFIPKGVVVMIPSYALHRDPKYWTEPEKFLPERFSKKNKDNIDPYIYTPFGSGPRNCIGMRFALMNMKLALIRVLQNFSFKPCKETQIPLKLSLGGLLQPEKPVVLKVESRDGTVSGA
How it was run: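 Luminescent readout (RLU) proportional to CYP3A4 activity, from luciferin generated off a proluciferin substrate. Enzyme–substrate mix plus compound 10 min at room temp, NADPH regeneration 1 h, detection reagent 20 min.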

[5] = target: Cytochrome P450 2C9 (Homo sapiens) (UniProt P11712); assay: Cytochrome P450 Family 2 Subfamily C Member 9 (CYP2C9) small molecule antagonists: luciferase reporter qHTS assay (AID 1671198); also: nearly all actives have a fitted effect of over 50% in size; also: potency is read from the fitted curve at half-maximal effect
Sequence of Cytochrome P450 2C9 (Homo sapiens) (P11712 whole entry, looked up): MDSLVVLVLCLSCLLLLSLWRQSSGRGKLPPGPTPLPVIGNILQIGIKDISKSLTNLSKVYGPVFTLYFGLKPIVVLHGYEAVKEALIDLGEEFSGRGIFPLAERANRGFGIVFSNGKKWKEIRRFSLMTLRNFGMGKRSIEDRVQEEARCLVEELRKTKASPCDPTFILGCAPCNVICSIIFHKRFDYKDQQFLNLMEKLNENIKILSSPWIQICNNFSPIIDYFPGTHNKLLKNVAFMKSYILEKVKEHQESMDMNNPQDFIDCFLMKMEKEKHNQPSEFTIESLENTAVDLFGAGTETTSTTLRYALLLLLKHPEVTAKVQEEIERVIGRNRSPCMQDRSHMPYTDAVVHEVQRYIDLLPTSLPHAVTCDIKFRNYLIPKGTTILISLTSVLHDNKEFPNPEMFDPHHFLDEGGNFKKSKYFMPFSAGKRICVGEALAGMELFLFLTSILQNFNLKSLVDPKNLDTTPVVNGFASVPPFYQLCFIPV
How it was run: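 Enzyme-substrate mix preincubated with compound 10 min at room temperature; reaction started with NADPH regeneration solution, 1 h 37C. Luminescent luciferin product read after 20 min detection reagent.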

Compound: Cc1c(F)cc2c(=O)c(C(=O)O)cn3c2c1CCC3C (stereo not given)
- Potency [1]: inactive
- Potency [2]: inactive
- Potency [3]: inactive
- Potency [4]: inactive

Compound: N#CCc1ccccc1[N+](=O)[O-]
- Potency [1]: inactive
- Potency [2]: 31.3 µM (active)
- Potency [3]: inactive
- Potency [4]: inactive

Compound: CC(C)c1cccc(C(C)C)c1N
- Potency [1]: inactive
- Potency [2]: 20 µM (active)
- Potency [3]: inactive
- Potency [4]: inactive

Compound: CCOC(=O)Nc1ccc2c(c1)N(C(=O)CCN1CCOCC1)c1ccccc1S2
- Potency [1]: 7.76 µM (active)
- Potency [2]: inactive
- Potency [3]: inactive

Compound: C#CC(O)C(CC)CCCC (stereo not given)
- Potency [1]: 71 µM (active)
- Potency [2]: inactive
- Potency [3]: inactive

Compound: [O-][N+](=Nc1ccccc1)c1ccccc1
- Potency [1]: 63.3 µM (active)
- Potency [2]: 5.64 µM (active)
- Potency [3]: inactive
- Potency [4]: inactive

Compound: c1ccc(SCCSc2ccccc2)cc1
- Potency [1]: 3.53 µM (active)
- Potency [2]: 31.4 µM (active)
- Potency [3]: inactive
- Potency [4]: inactive

Compound: COc1ccc(COC=O)cc1
- Potency [1]: inactive
- Potency [2]: 63.3 µM (active)
- Potency [3]: inactive
- Potency [4]: inactive

Compound: O=[N+]([O-])c1ccc(Oc2ccc([N+](=O)[O-])cc2)cc1
- Potency [1]: 1.82 µM (active)
- Potency [2]: inactive
- Potency [3]: 39.8 µM (active)
- Potency [4]: inactive

Compound: O=S(=O)(c1cccc2cnccc12)N1CCCNCC1
- Potency [1]: inactive
- Potency [2]: inactive
- Potency [3]: inactive

Compound: CC(=O)CCc1ccc(O)cc1
- Potency [1]: 20 µM (active)
- Potency [2]: inactive
- Potency [3]: inactive
- Potency [4]: inactive

Compound: CCCCCCCCC=O
- Potency [1]: inactive
- Potency [2]: inactive
- Potency [3]: inactive
- Potency [4]: inactive

Compound: CC1(C)SC(C)(C)SC(C)(C)S1
- Potency [1]: inactive
- Potency [2]: inactive
- Potency [3]: inactive
- Potency [4]: inactive

Compound: O=C(O)C(O)[C@H](O)[C@@H](O)[C@H](O)[C@H](O)CO (stereo not given in full)
- Potency [1]: 40.4 µM (active)
- Potency [2]: 40.4 µM (active)
- Potency [3]: inactive
- Potency [4]: inactive

Compound: CC(C)(O)C(=O)c1ccc(OCCO)cc1
- Potency [1]: inactive
- Potency [2]: 35.6 µM (active)
- Potency [3]: inactive
- Potency [4]: inactive

Compound: COc1ccc(N=[N+]([O-])c2ccc(OC)cc2)cc1
- Potency [1]: 19.8 µM (active)
- Potency [2]: 7.03 µM (active)
- Potency [3]: inactive
- Potency [4]: inactive

Compound: CCC(=O)c1cccc(Cl)c1
- Potency [1]: inactive
- Potency [2]: inactive
- Potency [3]: inactive
- Potency [4]: inactive

Compound: O=C1CC2(CCCC2)CC(=O)N1
- Potency [1]: inactive
- Potency [2]: inactive
- Potency [3]: inactive
- Potency [4]: inactive

Compound: Cc1nc(-c2ccc(OCC(C)C)c(C#N)c2)sc1C(=O)O
- Potency [1]: inactive
- Potency [2]: inactive
- Potency [3]: inactive
- Potency [4]: inactive

Compound: CCOC(=O)[C@H](CCc1ccccc1)N[C@@H](C)C(=O)N1CCC[C@H]1C(=O)O
- Potency [1]: inactive
- Potency [2]: inactive
- Potency [3]: inactive

Compound: O=C(O)c1ccccc1S
- Potency [1]: inactive
- Potency [2]: inactive
- Potency [3]: inactive
- Potency [4]: inactive

Compound: Cc1ccccc1C(=O)O
- Potency [1]: inactive
- Potency [2]: inactive
- Potency [3]: inactive
- Potency [4]: inactive

Compound: CCCCCCCCN(C)CCCCCCCC
- Potency [1]: inactive
- Potency [2]: inactive
- Potency [3]: 1.57 µM (active)
- Potency [4]: inactive

Compound: O=C(O)Cc1cc(I)c(Oc2cc(I)c(O)c(I)c2)c(I)c1
- Potency [1]: inactive
- Potency [2]: inactive
- Potency [3]: inactive
- Potency [4]: inactive

Compound: CCC(C(=O)NC(N)=O)c1ccccc1 (stereo not given)
- Potency [1]: 79.6 µM (active)
- Potency [2]: 28.3 µM (active)
- Potency [3]: inactive
- Potency [4]: inactive

Compound: CCCC(C)C(=O)O (stereo not given)
- Potency [1]: 34.2 µM (active)
- Potency [2]: 68.2 µM (active)
- Potency [3]: inactive

Compound: O=C(O)CCNC(=O)c1ccc(N=Nc2ccc(O)c(C(=O)O)c2)cc1
- Potency [1]: inactive
- Potency [2]: inactive
- Potency [3]: inactive
- Potency [4]: inactive

Compound: C#CC(C)(O)CC(C)C (stereo not given)
- Potency [1]: inactive
- Potency [2]: inactive
- Potency [3]: inactive
- Potency [4]: inactive

Compound: CCCCN(CCO)CCO
- Potency [1]: inactive
- Potency [2]: inactive
- Potency [3]: inactive
- Potency [4]: inactive

Compound: CC1=CC(C)C(C=O)C(C)C1 (stereo not given)
- Potency [1]: inactive
- Potency [2]: inactive
- Potency [3]: inactive
- Potency [4]: inactive

Compound: Fc1ccccc1-c1ccccc1
- Potency [1]: inactive
- Potency [2]: 40.8 µM (active)
- Potency [3]: inactive
- Potency [4]: inactive

Compound: CC(C)CCCC(C)CCCC(C)CCCCC(C)CCCC(C)CCCC(C)C (stereo not given)
- Potency [1]: inactive
- Potency [2]: inactive
- Potency [3]: inactive
- Potency [4]: inactive

Compound: COC(=O)c1ccc(C(=O)OC)c(C(=O)OC)c1
- Potency [1]: 39.9 µM (active)
- Potency [2]: 7.96 µM (active)
- Potency [3]: inactive
- Potency [4]: inactive

Compound: O=C(CCOCCOCCOCCOCCC(=O)Nc1c(I)cc(I)c(C(=O)O)c1I)Nc1c(I)cc(I)c(C(=O)O)c1I
- Potency [1]: inactive
- Potency [2]: inactive
- Potency [3]: inactive
- Potency [4]: inactive

Compound: COc1cc(C(=O)N2CCOCC2)cc(OC)c1OC
- Potency [1]: inactive
- Potency [2]: inactive
- Potency [3]: inactive
- Potency [4]: inactive

Compound: CCCc1ccc(N)cc1
- Potency [1]: 35.6 µM (active)
- Potency [2]: 35.6 µM (active)
- Potency [3]: inactive

Compound: O=c1[nH]c2ccccc2c(=O)n1CCCl
- Potency [1]: inactive
- Potency [2]: 5.49 µM (active)
- Potency [3]: inactive
- Potency [4]: inactive

Compound: O=C(O)/C=C/c1ccc(Cn2ccnc2)cc1
- Potency [5]: 17.4 µM (active)

Compound: CC/C=C\C#N
- Potency [5]: inactive
- Potency [2]: inactive
- Potency [3]: inactive
- Potency [4]: inactive

Compound: CCCCCCCCCCCCI
- Potency [4]: inactive

Compound: NS(=O)(=O)c1cc2c(cc1Cl)NC(CSCc1ccccc1)=NS2(=O)=O
- Potency [5]: 4.9 µM (active)
- Potency [2]: inactive
- Potency [3]: inactive

Compound: CCCCCN(CCCCC)C(=O)C(CCC(=O)O)NC(=O)c1ccc(Cl)c(Cl)c1 (stereo not given)
- Potency [2]: inactive
- Potency [3]: 9.52 µM (active)

Compound: O=S(=O)(O)c1ccccc1O
- Potency [5]: inactive
- Potency [2]: inactive
- Potency [3]: inactive
- Potency [4]: inactive

Compound: CCN(CC)S(=O)(=O)c1ccc(C(=O)O)cc1
- Potency [2]: inactive
- Potency [3]: inactive
- Potency [4]: inactive
